Only some compounds are listed: those with a hit (about 0.86% of all), similar ones and a draw of the others.
A1 inh: inducers of caspase activity in MEF A1-2A-BIM cells, primary screen, A1 inhibitor project, cell-based, CaspaseGlo luminescence. 21,000 compounds, 0.51% hits. caspase-Glo luminescence, 3 h; percent of clofoctol signal, DMSO as zero. caspase activation, % (concentration not given with the values);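 active means most replicate scores above 10, or exactly half above 10 with mean activity above 10; inconclusive means mean activity below 10 while half the replicates exceed 10; inactive means most replicate scores below 10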;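 further: effector caspase 3 and 7 activity cleaving a DEVD luciferin substrate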
BJeLR viability: BJeLR cell viability loss, primary screen, luminescence, CellTiterGlo ATP | BJeLR fibroblasts viability, 48 h; HRASV12, hTERT and SV40 LT/ST transformed | viability loss activity score, % (concentration not given with the values) | 30,000 compounds, 0.64% hits | AID 2275, 2010; in the data active means viability loss activity score above about 50%; inconclusive means no clear call, values can overlap the other calls; inactive means below about 35%;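 further: higher score means fewer live cells and less ATP luminescence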
The depositor's hits bear a star.

For O=C1C[C@H](c2ccccc2)Oc2c(Cc3ccccc3O)c(O)cc(O)c21 the results were A1 inh -0.7 and BJeLR viability 9.6.
C=C1C(=O)O[C@@H]2C3C(=C(C)[C@@H](O)[C@@H](OC(=O)/C(=C/C)COC(C)=O)[C@@H]12)C(=O)[C@H]1O[C@@]31C (stereo not given in full) was read as A1 inh 0.9 and BJeLR viability 89.7*.
O=C1c2ccccc2C(=O)N1C(CO)C(O)c1ccccc1 (stereo not given) was read as A1 inh -1.6 and BJeLR viability 3.7.
Screening CN(C)CCNC(=O)c1cc2c(s1)-c1ccc(Cl)cc1SC2 returned A1 inh 39.0* and BJeLR viability 123.3*.
Screening C/C=C(/C)C(=O)O[C@H]1[C@H](OC(=O)/C=C/c2ccccc2)[C@@]23C(CC1(C)C)[C@]1(CCC4[C@@]5(C)CC[C@H](O[C@@H]6O[C@H](C(=O)O)[C@@H](O)[C@H](O[C@@H]7O[C@H](CO)[C@H](O)[C@H](O)[C@H]7O[C@@H]7O[C@@H](C)[C@H](O)[C@@H](O)[C@H]7O[C@@H]7OC[C@](O)(CO)[C@H]7O)[C@H]6O[C@@H]6O[C@H](CO)[C@H](O)[C@H](O)[C@H]6O)C(C)(C)C5CC[C@@]4(C)[C@]1(C)C[C@H]2O)O[C@H]3O (stereo not given in full) returned A1 inh -3.5 and BJeLR viability 79.9*.
For Cc1nnc(NCc2ccccc2)n(N)c1=O the results were BJeLR viability 1.9.
`COc1cccc2c1C(=O)c1c(O)c3c(c(O)c1C2=O)C[C@@](O)(C(=O)CO)C[C@@H]3O[C@H]1C[C@H](N)[C@H](O)[C@H](C)O1` gave A1 inh 16.4* and BJeLR viability 108.7*.
For CC(C)NC(=O)Nc1cccc2c1O[C@@H](CN(C)S(=O)(=O)c1ccc(Cl)cc1)[C@@H](C)CN([C@@H](C)CO)C2=O the results were BJeLR viability -1.0.
For Cc1sc2ncn(CC(=O)NC3CCCC(C)C3C)c(=O)c2c1S(=O)(=O)N1CCC(C)CC1 (stereo not given) the results were BJeLR viability 11.1.
O=C1C(Nc2ccccc2)=CC(=O)c2ncccc21 was read as A1 inh -0.8 and BJeLR viability 69.1*.
CCCc1c(C(=O)OCC)[nH]c2c1C(=O)CC(c1ccccc1)C2 (stereo not given) was read as BJeLR viability 2.8.
O=C1c2ccccc2-[n+]2ccc3c([nH]c4ccccc43)c21 was read as A1 inh -1.3 and BJeLR viability 130.1*.
`Cc1ccc(CNC(=O)C2c3ccccc3Oc3ccccc32)cc1` gave A1 inh 0.4 and BJeLR viability -2.1.
O=C(Cn1ncc2c3ccccc3n(Cc3ccccc3)c2c1=O)NC1CC1 was read as A1 inh -0.8 and BJeLR viability 0.9.
Cc1nc2c(C(=O)N3CCc4ccccc4C3)cnn2c(C)c1Cc1ccc(Cl)cc1 was read as A1 inh 0.6 and BJeLR viability -2.3.
Screening C[C@H](CO)N1C[C@H](C)[C@H](CN(C)Cc2ccc(C(=O)Nc3ccccc3N)cc2)Oc2ccc(N(C)C)cc2C1=O returned BJeLR viability 15.2.
For CC(Oc1ccc2c3c(c(=O)oc2c1)CCC3)C(=O)c1ccccc1 (stereo not given) the results were A1 inh -2.2 and BJeLR viability 3.1.
`COc1ccc(CC(N)C(=O)N[C@H]2[C@@H](O)[C@H](n3cnc4c(N(C)C)ncnc43)O[C@@H]2CO)cc1` (stereo not given in full) gave A1 inh 58.0* and BJeLR viability 19.0.
`O=C(NCC1CCCO1)c1ccc2c(c1)sc1nc(-c3ccccc3)cn12` (stereo not given) gave A1 inh -1.1 and BJeLR viability 1.0.
Clc1ccc(-c2csc(COc3ccc4nonc4c3)n2)cc1 was read as A1 inh -0.1 and BJeLR viability -1.4.
For C[C@@H]1CN([C@H](C)CO)C(=O)c2cc(NS(=O)(=O)c3cccs3)ccc2O[C@H]1CN(C)C(=O)Nc1ccc(F)cc1 the results were A1 inh -0.2 and BJeLR viability 4.4.
Screening COc1ccc(C2=NN(CC(=O)NCc3ccc(C)cc3)C(=O)CC2)cc1 returned A1 inh 0.5 and BJeLR viability 0.7.
`O=C1C(SCCO)=C(SCCO)C(=O)c2ccccc21` gave A1 inh -4.2 and BJeLR viability 116.7*.
`C[C@@H]1CN([C@H](C)CO)C(=O)c2cc(NC(=O)Nc3cccc4ccccc34)ccc2O[C@H]1CN(C)C(=O)Nc1ccc(F)cc1` gave A1 inh 0.3 and BJeLR viability 0.4.
Screening C=C(C(=O)O[C@H]1C[C@]2(C)C(C(C=O)CC[C@H]2O)[C@H]2OC(=O)C(=C)[C@H]12)C(O)CO (stereo not given in full) returned A1 inh 0.2 and BJeLR viability -2.3.
`COc1cccc2c1C(=O)c1c(O)c3c(c(O)c1C2=O)C[C@@](O)(C(=O)CO)C[C@@H]3OC1CC(N)C(O)C(C)O1` (stereo not given in full) gave A1 inh 14.7* and BJeLR viability 105.7*.
For O=C1Nc2ccccc2/C1=C\c1c(Cl)[nH]c2ccccc12 the results were A1 inh 1.9 and BJeLR viability 27.0.
COC(CNC(=O)c1cc(-c2ccccc2)nc2ccccc12)OC was read as A1 inh 0.0 and BJeLR viability -2.1.
For C[C@H](CO)N1C[C@H](C)[C@H](CN(C)C(=O)Nc2ccccc2)Oc2c(NS(=O)(=O)c3cn(C)cn3)cccc2C1=O the results were BJeLR viability -4.2.
`CCCOc1ccc2nc(NC(=O)OC)[nH]c2c1` gave A1 inh 2.4 and BJeLR viability 58.1*.
C[C@@H]1CN([C@H](C)CO)C(=O)c2cc(N(C)C)ccc2O[C@@H]1CN(C)Cc1ccc(C(=O)Nc2ccccc2N)cc1 was read as BJeLR viability 54.1*.
Screening C[C@@H]1CN([C@@H](C)CO)C(=O)c2cccc(NS(=O)(=O)c3ccc(F)cc3)c2O[C@H]1CN(C)CC1CCCCC1 returned BJeLR viability -0.3.
`C[C@H](CO)N1C[C@H](C)[C@H](CN(C)C(=O)Nc2ccc(C(F)(F)F)cc2)Oc2ccc(NS(=O)(=O)c3cccs3)cc2C1=O` gave A1 inh 11.7* and BJeLR viability -2.1.
